Assay results: paper PMC7826789 (International Journal of Molecular Sciences, 2021)

Experiments:
Conditions in all cases: Compound Concentration (nM):1000
LRRK2 = system: LRRK2
LTK = system: LTK
LYN = system: LYN
LZK = system: T1, LZK
T1 construct: gene MAP3K13

MAK = system: MAK
MAP3K15 = system: MAP3K15
MAP3K1 = system: MAP3K1
MAP3K2 = system: MAP3K2
MAP3K3 = system: MAP3K3
MAP3K4 = system: MAP3K4
MAP4K2 = system: MAP4K2
MAP4K3 = system: MAP4K3
MAP4K4 = system: MAP4K4
MAP4K5 = system: MAP4K5
MAPKAPK2 = system: MAPKAPK2
MAPKAPK5 = system: MAPKAPK5
MARK1 = system: MARK1
MARK2 = system: MARK2
MARK3 = system: MARK3
MARK4 = system: MARK4
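Further: KINOMEscan scanMAX binding as percent activity remaining versus control; lower means stronger binding.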

Compound	Percent Control (LRRK2)	Percent Control (LTK)	Percent Control (LYN)	Percent Control (LZK)	Percent Control (MAK)	Percent Control (MAP3K15)	Percent Control (MAP3K1)	Percent Control (MAP3K2)	Percent Control (MAP3K3)	Percent Control (MAP3K4)	Percent Control (MAP4K2)	Percent Control (MAP4K3)	Percent Control (MAP4K4)	Percent Control (MAP4K5)	Percent Control (MAPKAPK2)	Percent Control (MAPKAPK5)	Percent Control (MARK1)	Percent Control (MARK2)	Percent Control (MARK3)	Percent Control (MARK4)
CC1=C(C(=O)Nc2ccc3[nH]ncc3c2)C(c2ccc(Cl)c(Cl)c2)CC(=O)N1 (centres unmarked) [GSK299115A]	96%	84%	100%	79%	100%	84%	76%	85%	85%	100%	79%	79%	73%	75%	96%	100%	100%	100%	78%	100%
NS(=O)(=O)c1ccc(N/N=C2\C(=O)Nc3ccc(Cl)cc32)cc1 [GW280670X]	72%	100%	90%	100%	100%	100%	63%	100%	100%	100%	90%	94%	99%	100%	100%	100%	100%	100%	100%	94%
Cl.O=S1CCN(Cc2ccc(-c3ccc4ncnc(Nc5ccc(OCc6ccccc6)c(F)c5)c4c3)o2)CC1 [GW576924A]	98%	100%	100%	100%	100%	94%	81%	100%	100%	100%	100%	100%	91%	100%	80%	98%	91%	100%	100%	89%
COc1ccccc1-c1cc(/C=C2\C(=O)Nc3ncc(Br)cc32)cc(Br)c1O [GW442130X]	100%	100%	100%	84%	100%	89%	99%	100%	100%	100%	89%	100%	96%	94%	100%	100%	81%	100%	100%	100%
COc1ccc2cc(-c3c(-c4ccncc4)nc(-c4ccc(S(C)(=O)=O)cc4C)n3C)ccc2c1 [SB-633825]	96%	23%	66%	65%	86%	83%	60%	60%	79%	90%	93%	93%	39%	91%	100%	95%	88%	93%	100%	71%
CCc1ccc(Oc2nccc(-c3c(-c4ccc(F)cc4)ncn3C3CCNCC3)n2)cc1 [SB-242719]	100%	95%	100%	95%	100%	91%	67%	98%	66%	93%	40%	87%	69%	53%	91%	96%	69%	77%	61%	100%
COc1ccc2[nH]c3c4[nH]c5ccc(OC)cc5c4c4c(c3c2c1)C(=O)NC4=O [GW296115X]	2.8%	58%	69%	77%	82%	64%	71%	85%	59%	100%	75%	73%	2.7%	51%	100%	90%	100%	71%	83%	100%
NS(=O)(=O)c1ccc(N/N=C2\C(=O)Nc3ccc(C(=O)NCc4ccncc4)cc32)cc1 [GW300657X]	69%	100%	81%	72%	100%	80%	67%	87%	72%	99%	84%	99%	88%	96%	100%	89%	100%	91%	63%	91%
Cl.O=C(O[C@H]1CN[C@H](C#Cc2cc3ncnc(Nc4ccc5c(cnn5Cc5ccccc5)c4)c3s2)C1)N1CCOCC1 [GSK200398A]	97%	85%	76%	100%	100%	95%	56%	97%	89%	82%	98%	100%	83%	92%	72%	90%	100%	87%	83%	100%
O=C1Nc2ccc(C(=O)c3ccco3)cc2C1=Cc1cc(Cl)c(O)c(Cl)c1 [GW406108X]	13%	93%	86%	94%	100%	90%	63%	96%	78%	100%	90%	100%	50%	99%	100%	100%	63%	75%	100%	100%
COc1cc(/C=N/Nc2ncnc3[nH]ncc23)ccc1O [GW578748X]	54%	100%	86%	100%	100%	96%	49%	67%	85%	93%	43%	100%	100%	100%	100%	100%	79%	100%	99%	60%
CC1=C(C(=O)Nc2ccc3[nH]ncc3c2)C(c2ccc3ccccc3c2)CC(=O)N1 (centres unmarked) [GSK270822A]	100%	100%	66%	72%	100%	73%	68%	60%	84%	100%	100%	90%	79%	93%	97%	96%	91%	95%	100%	76%
CCS(=O)(=O)c1ccc(OC)c(Nc2ncc(-c3cccc(OC)c3)o2)c1 [GW580509X]	100%	100%	53%	100%	100%	100%	68%	100%	100%	100%	89%	100%	100%	100%	96%	100%	100%	100%	100%	99%
COc1cc(C)c(N(C)C(=O)CN(C)C)cc1Nc1nc(Nc2cccc(F)c2C(N)=O)c2cc[nH]c2n1 [GSK2219385]	11%	74%	100%	80%	100%	98%	83%	93%	67%	90%	100%	100%	100%	100%	83%	92%	100%	95%	89%	89%
Cl.O=C(Nc1ccc(Oc2ccc3[nH]c(NC(=O)c4ccccc4)nc3c2)cc1)Nc1cc(C(F)(F)F)ccc1F [GW709042A]	39%	9.5%	72%	100%	100%	100%	57%	100%	84%	100%	88%	100%	100%	99%	100%	100%	61%	100%	91%	76%
CN1CCN(C(=O)c2ccc(NC(=O)Nc3ccc(N(C)c4ccnc(Nc5ccc(CS(C)(=O)=O)cc5)n4)cc3)cc2)CC1.Cl [GW830263A]	74%	85%	71%	70%	64%	86%	83%	38%	57%	4%	43%	25%	33%	32%	100%	84%	44%	84%	43%	92%
Cc1cc(O)cc(C)c1/C=C/c1cncc(C(N)=O)c1 [GW435821X]	81%	100%	38%	100%	100%	100%	65%	79%	59%	100%	56%	81%	100%	100%	100%	100%	100%	100%	91%	78%
CN(C)c1cc2c(Nc3ccc4c(cnn4Cc4ccccc4)c3)ncnc2cn1 [GW282974X]	97%		89%	100%	98%	100%		90%	73%	88%	92%	100%	76%	98%	69%	90%	100%	97%	100%	90%
O=C(Nc1n[nH]c2nc(-c3ccc(O)cc3)c(Br)cc12)C1CC1 [SB-725317]	89%	60%	100%	100%	39%	94%	60%	84%	97%	100%	38%	100%	84%	100%	100%	100%	95%	100%	100%	100%
Cl.O=C(Nc1ccc(Oc2ccc3[nH]c(NC(=O)c4ccco4)nc3c2)cc1)Nc1cc(C(F)(F)F)ccc1F [GW683134A]	28%	6.2%	29%	100%	100%	90%	53%	100%	85%	86%	85%	83%	95%	84%	94%	100%	100%	100%	82%	100%
